Compounds with a hit are over-represented: about 1% of the library has one in this group of screens.
S1P4 antag – antagonists of human S1P4 receptor. O95977. S1P4-expressing cells, antagonist mode, reporter read-out. inhibition, % at 4.98 µM. 220,000 tested, 0.26% active; in the data active = inhibition above about 29%
Target sequence (O95977 whole entry, looked up): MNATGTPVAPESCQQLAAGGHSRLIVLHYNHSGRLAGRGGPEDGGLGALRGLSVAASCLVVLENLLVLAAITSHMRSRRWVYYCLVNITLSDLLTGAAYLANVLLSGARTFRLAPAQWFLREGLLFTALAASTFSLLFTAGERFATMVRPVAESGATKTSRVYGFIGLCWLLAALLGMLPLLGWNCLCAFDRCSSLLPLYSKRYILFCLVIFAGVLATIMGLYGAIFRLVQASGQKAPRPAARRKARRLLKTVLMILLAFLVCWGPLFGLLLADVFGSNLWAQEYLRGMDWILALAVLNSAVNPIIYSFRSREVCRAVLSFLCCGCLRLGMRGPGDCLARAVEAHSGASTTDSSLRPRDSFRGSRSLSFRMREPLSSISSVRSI
Hsp70 activator – Hsp70 transcriptional activation, primary screen. activation, % at 10 µM. HeLa Hsp70 promoter luciferase reporter, luminescence; scaled: vehicle 0, proteasome-inhibitor control 100%. 200,000 tested, 0.04% active;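 active = activation above the mean across all tested compounds plus 3 SD, cutoff set per campaign, cut at about 5.5% in these data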
S1P4 ag – human S1P4 receptor agonism | O95977 | S1P4-expressing cell line, agonist reporter assay | activation, % at 4.98 µM | 220,000 tested, 0.35% active | AID 1509; in the data active = activation above about 11%
TNF death inh – inhibitors of TNF-alpha induced necroptosis in Jurkat FADD-/- cells; Jurkat FADD-/- TNF necroptosis rescue, ATP luminescence, 24 h; 0 = TNF only, 100 = no-TNF cells; activation (protection from cell death), % at 10 µM; 220,000 tested, 0.068% active;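 active = activation, meaning protection from cell death, of at least 50% relative to plate controls; inactive = activation below 50%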;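 also: necroptosis triggered by 40 ng/mL TNF-alpha added together with compound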
zVAD death inh – blocks zVAD induced death of L929 cells; L929 zVAD necroptosis rescue, ATP luminescence, 24 h; with zVAD 60 µM; viability rescue, % at 10 µM; 220,000 tested, 0.38% active;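 active = activation, scaled between plate controls, above about 75%, limit read from the data; inactive = activation under that limit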
HSV replic up – increases HSV replication in cells | HSV replication augmentation in cells, fold increase | maximum fold increase | 220,000 tested, 0.005% active; in the data active = maximum fold increase above about 1.5; inconclusive = no clear call, values can overlap the other calls; tested in PC3 cells
Each line names hits and unclear results; the compound was inactive in the other large screens; ! = not active in a repeat.

CCCCc1ccc(NC2=NCC(=O)N2CCc2ccccc2)cc1	none
O=C(Nc1nc(-c2ccc3c(c2)OCO3)cs1)C1CC1	zVAD death inh 76
CC(C)C(C(=O)NCc1ccco1)N(C(=O)CNS(=O)(=O)c1ccc(Cl)cc1)C1CCCC1 (stereo not drawn)	S1P4 ag 11
COCC(=O)N1CCCC(C(=O)c2ccc(-c3ccccc3)c(F)c2)C1 (stereo not drawn)	none
COc1ccc2oc(=O)c(C(=O)NCC3CCCO3)cc2c1 (stereo not drawn)	none
O=C1CCCC2=C1C(c1ccc(O)cc1)c1c(ccc3ccccc13)N2 (stereo not drawn)	none
Cc1ccnc(NC(=O)CCC(=O)N(CC(=O)NC2CCCCC2)C2CCCC2)c1	none (no result: Hsp70 activator)
CCOC(=O)c1[nH]c(C(=O)O)c(CCC(=O)OC)c1C	none
Fc1ccccc1CNc1ccc(Cl)cc1	TNF death inh 81, zVAD death inh 97
CC(=O)Nc1cccc(C(=O)OC(C(=O)c2ccc(C)c(C)c2)c2ccccc2)c1 (stereo not drawn)	zVAD death inh 83
Cc1ccc(NC(=S)N=Nc2c(O)n(C)c3ccc(S(=O)(=O)N4CCOCC4)cc23)cc1C	none (no result: zVAD death inh)
CC(=O)NC(=S)Nc1ccc(N2CCOCC2)c(S(=O)(=O)Nc2cc(Cl)ccc2Cl)c1	none
COCCNC(=O)c1ccc2c(c1)ncn2-c1ccc(F)c(F)c1	zVAD death inh 75
COC(=O)c1ccc(C(C(=O)NCc2ccccc2)N(Cc2ccco2)C(=O)c2cnccn2)cc1 (stereo not drawn)	S1P4 ag 19
Cn1nnnc1SCc1ccccc1F	zVAD death inh 77
Cc1[nH]c(=O)c(C(=O)/C=C/c2ccccc2F)c2c1CCCC2	zVAD death inh 92
COc1ccc2ncn(-c3ccccc3)c2c1	zVAD death inh 88
O=C(NCCN1CCOCC1)c1ccc2c(c1)ncn2C1CCCCC1	zVAD death inh 88
CC(Oc1ccccc1)C(=O)OCC(=O)NC(=O)NCc1ccco1 (stereo not drawn)	none
COc1cccc(/C=N/N2C(=O)C3C4c5ccccc5C(c5ccccc54)C3C2=O)c1OC (stereo not drawn)	S1P4 ag 13
Cc1cccc2c1NC(=O)C2(c1ccc(O)cc1)c1ccc(O)cc1	S1P4 antag 98
Cc1ccc(S(=O)(=O)NC(C)(C)CN2CCC(Cc3ccccc3)CC2)cc1	none (no result: Hsp70 activator)
CN1C/C(=C/c2cccnc2)C(=O)/C(=C/c2cccnc2)C1	TNF death inh 80
c1ccc2c(N3CCCCC3)nnc(N3CCCCC3)c2c1	TNF death inh 78
Cc1ccc(C(CC(=O)NCCCN(C)C)c2ccc(OC(C)C)cc2)cc1 (stereo not drawn)	none (no result: Hsp70 activator)
Cc1ccc2c(c1)C(C)CC(C)(C)N2C(=O)CN1CCN(C)CC1 (stereo not drawn)	none (no result: Hsp70 activator)
COc1ccc(C2CN=NC2C(=O)c2ccccc2)cc1 (stereo not drawn)	TNF death inh 79 (no result: Hsp70 activator)
COC(=O)c1ccc(OC(=O)C23CCC(C)(C(=O)O2)C3(C)C)cc1 (stereo not drawn)	none
CCN1CCN(Cc2ccc(NC(=O)Nc3ccc(OC)cc3)cc2)CC1	zVAD death inh 77
CCOc1ccc(C(C(=O)NC2CCCCC2)N(C(=O)Cc2cccs2)c2ccc(-n3cnnn3)c(OC)c2)cc1 (stereo not drawn)	none
O=c1[nH]c(N2CCCCC2)nc2ncn(Cc3ccccc3)c12	none (no result: Hsp70 activator)
Cc1ccc(NC(=O)C2CCCN2C(=O)NC2CCCCC2)c(C)c1 (stereo not drawn)	none
COc1ccc2nc(NC(=O)CCn3cccc3)sc2c1	zVAD death inh 92
COCCCNC(=S)NNC(=S)Nc1cccc(Cl)c1	none (no result: Hsp70 activator)
O=C(CN1CCN(C(c2ccccc2)c2ccccc2)CC1)N1N=CCC1c1ccccc1 (stereo not drawn)	TNF death inh 68 (no result: Hsp70 activator)
COc1cc(Cc2cnc(N)nc2N)cc(OC)c1OC	S1P4 ag 18!
O=C1CCN(C(=O)c2cccs2)c2ccccc21	none
Cc1c(C=O)c(Cl)n(C)c(=O)c1C#N	none
O=C1N/C(=N\N=C\c2ccccn2)SC1Cc1cccc(SC(F)F)c1 (stereo not drawn)	zVAD death inh 82
CCOC(=O)c1c(NC(=O)COC)sc(C)c1C	none
O=C(Nc1ccc(OCC(=O)N2CCOCC2)cc1)Nc1cccc(Cl)c1	none
COc1ccc(OC)c(NC(=O)COC(=O)CSc2ccc(Cl)cc2)c1	none (no result: zVAD death inh)

Source: PubChem BioAssay (several laboratories)
